Source: PubChem BioAssay (NCI)
The panel holds about 79,000 compounds, 15% with a hit somewhere; the sample as a whole holds those more often. Values without a mark were called inactive. Calls of active or inactive are those of the source. Cut-off read from the data, not from the text of the source: active = growth inhibition above about 70%; inactive = the rest.

Legend:
[1] = NCI Yeast Anticancer Drug Screen. Data for the rad50 strain (AID 155);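 note: 0% = growth of vehicle-only cultures of the same strain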; conditions: S. cerevisiae rad50 strain growth inhibition; at 50.0 µM; active compounds read high
Method in brief: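 Readout: growth inhibition relative to vehicle-treated cultures. Compound exposure was carried out in a genetically defined yeast strain deficient in DNA damage repair.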

[2] = NCI Yeast Anticancer Drug Screen. Data for the mec2-1 strain (AID 157); conditions: S. cerevisiae mec2-1 strain, at 50.0 µM, active compounds read high
Method in brief: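 Growth inhibition is read against vehicle-treated controls after compound exposure of the mec2-1 yeast strain, which is defective in DNA damage repair or cell cycle control.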

[3] = NCI Yeast Anticancer Drug Screen. Data for the sgs1 mgt1 strain (AID 161);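 note: 0% = growth of cultures given vehicle only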; conditions: S. cerevisiae sgs1 mgt1 strain, at 50.0 µM, active compounds read high
Method in brief: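 Yeast cells carrying a defined DNA-repair defect were exposed to test compounds. Growth inhibition was measured relative to vehicle-treated controls.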

[4] = NCI Yeast Anticancer Drug Screen. Data for the cln2 rad14 strain (AID 165);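 note: 0% = growth equal to vehicle treated cultures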; conditions: S. cerevisiae cln2 rad14 strain, at 50.0 µM, active compounds read high
Method in brief: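 Growth inhibition, relative to vehicle-treated controls, is the read-out. The test organism is a yeast strain with defined genetic alterations, cln2 rad14.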

[5] = NCI Yeast Anticancer Drug Screen. Data for the bub3 strain (AID 167); conditions: S. cerevisiae bub3 mutant strain, at 50.0 µM, active compounds read high
Method in brief: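 Readout: yeast growth inhibition, expressed relative to vehicle-only wells. The test organism is a mutant strain from a panel with lesions in DNA repair or checkpoint genes.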

[6] = NCI Yeast Anticancer Drug Screen. Data for the mlh1 rad18 strain (AID 175); conditions: S. cerevisiae mlh1 rad18 strain growth inhibition; at 50.0 µM; active compounds read high
Method in brief: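 Cells of a genetically altered yeast strain, deficient in DNA damage repair, were treated with compound. Their growth was then compared with that of vehicle-treated cultures to give inhibition.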

Structure (SMILES)	growth inhibition [1]	growth inhibition [2]	growth inhibition [3]	growth inhibition [4]	growth inhibition [5]	growth inhibition [6]
CC1(C)NN=C([N+](=O)[O-])C1c1ccccc1 (stereo unspecified)	5.95%	10.7%	7.2%	-14.4%	-11%	6.65%
O=C1CC2COc3ccc(OCCN4CCCC4)cc3C2=NN1c1ccccc1 (stereo unspecified)	-4.75%	16.9%	-22.7%	-18.9%	2.15%	1.1%
COc1cccc(/C=C\c2ccc(O)cc2)c1	87% (active)	91% (active)	92% (active)	92% (active)	91.2% (active)	91.5% (active)
Cc1ccc(C(C)C)cc1[N+](=O)[O-]	9.9%	-3.55%	-17.7%	-41%	-13.6%	-21.3%
Cn1nnc(CCCl)n1	-5.35%	-5.1%	-8.15%	-36.9%	16.8%	5.5%
Cc1ccc(S(=O)(=O)c2scc(-c3ccccc3)c2C)cc1	-47.2%	-57.8%	-31.1%	-8.7%	-17.9%	-13.2%
CC(=O)Nc1ccc2nc(N)sc2c1	13%	5.55%	-16.1%	-3.65%	3.8%	6.6%
Cn1c2c(c3ccccc31)CC1c3c(c4ccccc4n3C)CC21 (stereo unspecified)	-79%	-51%	-49%	-26.2%	-18.6%	-45.4%
NC(=O)C1CC(O)CC(C(N)=O)O1 (stereo unspecified)	-6.75%	8.3%	-9.55%	3.4%	-2.35%	-23.9%
Nc1cccc(OCC2CCCN3CCCCC23)c1 (stereo unspecified)	20%	-17.9%	4.9%	2.45%	6.05%	-64.8%
CC(C)(C)OC(=O)C(C1NC2C(=O)OCC2(CO)S1)N1C(=O)c2ccccc2C1=O (stereo unspecified)	38.6%	-1.65%	25.9%	-6.35%	-1.75%	12.5%
CC(=O)CCC(CCCC(CCC(C)=O)[N+](=O)[O-])[N+](=O)[O-] (stereo unspecified)	-7.3%	15.3%	0.9%	-9.4%	13.9%	4.15%
O=C(NO)c1ccc(Cl)cc1Cl	57.9%	-0.8%	37.7%	-11.9%	18.6%	43.7%
O=C(COCC(=O)N/N=C/c1ccc(Cl)cc1Cl)N/N=C\c1cc(Cl)cc(Cl)c1	-21.1%	-1.65%	0.75%	37.2%	-1%	-12.2%
O=C(CCN1C(=O)c2ccccc2C1=O)NCS(=O)(=O)O	-11.8%	-4.7%	-11.1%	-47.5%	16.2%	-17.5%
Cc1ccc(/C(O)=C/C(=O)C(=O)NN=C(c2ccccc2)c2ccccc2)cc1	5.9%	-11.9%	26.8%	4.85%	20.3%	-1.85%
Cc1ccc(C2(O)CCCCC2)cc1	-9.8%	-8.45%	-32%	26.2%	-8.95%	7.1%
OCC(O)COCC#Cc1ccccc1 (stereo unspecified)	6%	1.85%	3.1%	-60.2%	-14.6%	16.2%
COc1cc(C(c2ccc3c(c2)OCO3)C2SCCCS2)cc(OC)c1OC (stereo unspecified)	25.2%	13.7%	21%	6.6%	-12%	37.9%
NC(Cc1ccc(F)cc1)(C(=O)O)c1ccccc1 (stereo unspecified)	5.2%	28.5%	8.55%	-23.4%	5.85%	28.8%
NCCNC(c1ccccc1)C(O)c1ccccc1 (stereo unspecified)	-8.7%	-0.7%	-1.25%	-33.9%	-41.2%	-4.25%

Structure (SMILES)	growth inhibition [1]	growth inhibition [2]	growth inhibition [3]	growth inhibition [4]	growth inhibition [5]	growth inhibition [6]
COC(=O)C1=C2C3(O)CC4CC5C3CCC(C)N5C24C2CCC(O)C(OC)C2C1OC(=O)c1ccccc1 (stereo unspecified)	-34.6%	-38.3%	-20.9%	-1.85%	-30.4%	4.35%
Cn1c(=O)c2[nH]c(CC3=CCCCC3)nc2n(C)c1=O	-13.6%	13.1%	6.05%	-8.35%	4.4%	21.6%
CSCCC(NC(=O)NS(=O)(=O)c1ccc(C)cc1)C(=O)O (stereo unspecified)	-4.3%	-16.1%	-2.3%	20.2%	6.45%	9.55%
CC(=O)Nc1ccc(O)c(C(=O)O)c1	-8.6%	7.3%	-8.55%	-6%	24.1%	-24.4%
CC(=O)[C@H]1CC[C@H]2[C@@H]3CCC4=CC(=O)CC[C@]4(C)[C@H]3C[C@H](OS(=O)(=O)c3ccc(C)cc3)[C@]12C	20.3%	18.1%	31.2%	38.7%	12.1%	15.4%
CCCCCCc1cc(C(=O)N/N=C/c2ccccc2O)c2ccccc2n1	-35.2%	-8.1%	16%	-13.2%	67.6%	-2.95%
COC1=CC(=O)C(=O)C=C1C(C)(C)C	49.2%	40.3%	48.8%	2.45%	49.4%	9.55%
BrC1(Br)C2COCOCC21 (stereo unspecified)	-9.6%	-1.4%	-1.05%	0.55%	-4.75%	8.05%
COC(=O)CCC1CCC(CC2CCC(CCC(=O)OC)CC2)CC1 (stereo unspecified)	-20.1%	-6.95%	-6.65%	-26%	-9.7%	-4.25%
CCCCCCC(=O)/C=C/c1ccccc1OCOC	-3.35%	-9.8%	4.6%	-13.7%	-18.9%	-4.45%
CCC(=O)c1ccc(O)c(C)c1	4.85%	-2.9%	0.2%	-2.6%	37.7%	2.45%
NCCNC(=O)CCC(CN(CC(=O)O)CC(=O)O)N(CC(=O)O)CC(=O)O (stereo unspecified)	42.8%	69.7%	44%	57%	39%	42.7%
O=C1NC(=O)C(c2cccc(F)c2)N1 (stereo unspecified)	-12.1%	-12.3%	9.7%	-9%	4.7%	-7.7%
O=C1/C(=C/c2ccco2)SC(=S)N1C1c2ccccc2Oc2ccccc21	25%	6.65%	67.2%	45.6%	-0.4%	24.8%
CC(=O)Oc1ccc(-c2ccccc2)cc1C(=O)O	5.9%	1.55%	29.4%	-15.7%	41.3%	11.6%
Cc1c2c(cc3c(=O)ccn(CCN(C)C)c13)c(=O)ccn2CCN(C)C	-71.1%	-22.8%	-11.8%	14.3%	-20.4%	-16.4%
CCCC(=O)NC(Nc1ccc(S(=O)(=O)Nc2ccc(OC)nn2)cc1)(C(F)(F)F)C(F)(F)F	1.55%	-19.1%	-0.6%	0.35%	-16.8%	-9.25%
Cc1cc(Cl)ccc1NC(=O)C1C(=O)N(c2ccc(Cl)cc2C)C(=O)/C1=N\NC(N)=O (stereo unspecified)	7.65%	-24.4%	14.4%	6.1%	-6.45%	5.7%
CC1CCc2nc(N)sc2C1 (stereo unspecified)	14.4%	11.9%	18.9%	8.35%	1.1%	5.9%
O=C(O)c1ccccc1C(=O)OCC1CCCc2ccccc21 (stereo unspecified)	11.7%	45.7%	41.5%	-100%	43.5%	46%
